Shown are actives, neighbours in structure and some others; about 5.7% of the full set was active somewhere.
ClpP mod = qHTS Assay for Activators of ClpP | ATP-dependent Clp protease proteolytic subunit (Bacillus subtilis (strain 168)), P80244 | purified B. subtilis ClpP, FRET peptide cleavage, 20 min | Potency, µM (doses to about 57.5 µM) | hit rate 1.9% among 340,000 | AID 651965, 2013; active means well fitted falling curve with a large enough effect; inconclusive means small, poorly fitted or top-dose-only effect; inactive means no such curve, though single readings can be large or run the other way; further: the source files actives as falling curves though it sought activators and does not explain the sign; nearly all actives have a fitted effect of over 65% in size
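Buffer: 100 mM Tris/HCl pH8, 100 mM KCl, 0.05% low protease BSA, 2.5% glycerol, 0.01% Tween-20. ClpP 10 microg/mL final; 20 min RT; delta FRET normalized to ADEP and DMSO controls.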
GLP-1R agonist = GLP-1 receptor (human) agonism. Potency, µM (top dose mostly 45.6 µM), usual class: activators. AID 624172. hit rate 0.007% among 380,000. HEK293 GLP-1R CRE-luciferase, luminescence, 4-6 h; cells express a hypersensitive GLP-1R form
HEK293 tox = cytotoxicity in counter-screen for GLP-1R inverse agonists | AID 624418 | hit rate 0.13% among 410,000 | HEK293 cAMP-luciferase reporter cells, luminescence, 24 h | Potency, µM (doses to about 38.3 µM), usual class: inhibitors;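 further: loss of luciferase light is scored as toxicity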
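Step one: seed cells (200 cells/uL, DMEM with 10% Nu serum, 1% pen-strep). Step two: 12-hour incubation at 37 deg C. Step three: pin 23 nL compound, incubate 24 hr. Step four: add luciferase reagent, read luminescence 12 min later.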
DRD3 antagonist = blocks the human D3 dopamine receptor. hit rate 2.5% among 360,000. D3R cells, DiscoveRx beta-arrestin luminescence, antagonist mode; active compounds read low. P35462. max response, negative = inhibition, %; in the data active means max response below about -50%; inconclusive means no clear call, values can overlap the other calls
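Cells expressing the human receptor were seeded at 1500 cells/well, incubated overnight at 37 degrees C in 5% CO2, then exposed to library compounds with dopamine controls for 90 minutes at 37 degrees C before luminescent detection.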
DRD3 agonist = D3 dopamine receptor (human) agonism; P35462; D3R DiscoveRx beta-arrestin cells, luminescence, 90 min; max activation, %; hit rate 0.58% among 410,000; AID 652048; in the data active means max activation above about 30%
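Cells at 1500/well, incubated overnight, then treated with pinned compounds (dopamine as control) for 90 min at 37 degrees C. DiscoveRx reagent added for 30 - 60 minutes at room temperature; luminescence read.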
GLP-1R inv ag = acts as inverse agonist at human GLP-1 receptor | P43220 | Potency, µM (top dose mostly 38.3 µM), most hits filed as inhibitors | hit rate 1.6% among 410,000 | HEK293 GLP-1R CRE-luciferase, luminescence, 24 h; GLP-1R form is constitutively active; further: nearly all actives have a fitted effect of over 55% in size
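HEK293 cells stably co-expressing constitutively active GLP-1R and a cAMP-responsive luciferase reporter were seeded in DMEM with 10% Nu serum, given compounds after 12 h, and incubated 24 h at 37 deg C. Luminescence was then read.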
Each line names hits and unclear results; the compound was inactive in the other large screens. Unless noted, the call rests on the fitted dose curve; in most records, active means well fitted curve in the direction sought with a large enough effect; inconclusive means small, poorly fitted or top-dose-only effect, or another doubt; inactive means no such curve, though single readings can be large; an effect the other way counts as inactive or inconclusive.

CC1(Cc2ccccc2Cl)C(=O)Nc2ccc(OC(F)(F)F)cc21 (stereo unspecified)	GLP-1R inv ag 10µM
Cc1ccc(NC(=O)N2CCC(N3CCN(Cc4ccccc4)C(=O)C3=O)CC2)cc1Cl	none (no result: GLP-1R agonist, DRD3 antagonist)
NC(=O)C1(N2CCCCC2)CCN(Cc2ccc(Br)cc2)CC1	DRD3 antagonist -115, GLP-1R inv ag inconclusive
Cc1ccc(OCC(O)CNC(C)c2ccccc2)cc1C (stereo unspecified)	GLP-1R inv ag 5.01µM
COCCCNC(=O)c1oc2c(c1C)-c1nn(Cc3ccc(Cl)cc3)cc1CC2	ClpP mod 31.6µM, GLP-1R inv ag inconclusive (no result: GLP-1R agonist, DRD3 antagonist)
CCOC(=O)C1=C(CN(CC)Cc2ccccc2)NC(=O)NC1c1ccc(OC)cc1 (stereo unspecified)	GLP-1R inv ag inconclusive (no result: GLP-1R agonist, DRD3 antagonist)
O=C(c1cc(-c2ccco2)on1)N1CCOCC1	none
CCOC(=O)[C@H]1[C@H]2COc3ccc(C)cc3[C@@H]2N2C(=O)c3cc(OC)c(OC)cc3NC(=O)[C@@]12C	DRD3 antagonist -60
O=[N+]([O-])c1cc2ncccc2c2ncccc12	HEK293 tox inconclusive, GLP-1R inv ag 3.2µM
O=C(Nc1ccccc1OC(F)F)c1ccc(N2CCCC2=O)cc1	none
COc1ccc(CCC(C)N2CCC(CO)(Cc3ccccc3)CC2)cc1 (stereo unspecified)	GLP-1R inv ag 7.94µM (no result: ClpP mod)
O=c1cc(-c2ccccc2)[nH]c2nc3ccccc3n12	ClpP mod 11µM
CCOc1ccc(CCNC(=O)c2cnc3sc(N4CCC(C)CC4)nn3c2=O)cc1	none (no result: GLP-1R agonist, DRD3 antagonist)
Clc1cc(Br)ccc1OCCOCCN1CCOCC1	DRD3 antagonist -82.0
O=C(C/C=N\O)Nc1ccc(Oc2ccccc2)cc1	none (no result: ClpP mod)
Cc1c(Cl)cccc1NC(=S)NNc1ncc(C(F)(F)F)cc1Cl	HEK293 tox inconclusive, DRD3 antagonist -75.5, GLP-1R inv ag inconclusive
Cc1cccc(NC(=O)c2ccc(Cl)c(S(=O)(=O)N3CCCC3)c2)n1	none
COc1cc(C)c(S(=O)(=O)N2CCOCC2)cc1C	DRD3 antagonist -85
Cn1c(N2CCN(S(=O)(=O)c3ccc(F)cc3)CC2)nc2ccccc21	none (no result: ClpP mod)
O=C(CNc1cccc2ccccc12)c1ccc([N+](=O)[O-])cc1	ClpP mod 5.6µM
Cc1ccc(C)c(OCC(=O)Nc2ccc3c(c2)OCO3)c1C	HEK293 tox inconclusive, GLP-1R inv ag 7.9µM
COC(=O)c1ccc2c(c1)C(C)(C)C(/C=C/c1ccccc1O)=[N+]2C	HEK293 tox 10µM, DRD3 antagonist inconclusive, GLP-1R inv ag inconclusive
O=C(CSc1nnc(CNc2ccccc2)o1)N1CCc2ccccc21	DRD3 agonist 44
COc1ccc(-n2c(N)c(C(=O)NCC3CCCO3)c3nc4ccccc4nc32)c(OC)c1 (stereo unspecified)	ClpP mod 32µM
c1ccc(Cc2nnc(N3CCCCC3)c3ccccc23)cc1	GLP-1R inv ag inconclusive (no result: ClpP mod)
COc1ccccc1NC(=S)NNC(=O)c1cc(C)nn1C	DRD3 antagonist -70
CC(=O)Nc1ccc2c(c1)nc(CCN1CCC(C)CC1)n2C	DRD3 antagonist inconclusive
COc1ccc(NC(=O)c2cnc3sccn3c2=O)cc1	DRD3 antagonist -52
C=CC[C@@H]1Cc2c(Br)ccc(Br)c2[C@@H](CC=C)N1	DRD3 agonist 32.1, GLP-1R inv ag inconclusive
COC(=O)c1cc(OC)c(OC)cc1NC(=O)Cn1nnc(-c2ccccc2Cl)n1	ClpP mod inconclusive, HEK293 tox inconclusive, DRD3 agonist 51.9
Cc1oc(-c2cccc(F)c2)nc1CN1CCCN(C(=O)c2ccco2)CC1	DRD3 antagonist -62
CCCN1C2CCCC1CC(NC(=O)c1cccc(Cl)c1)C2 (stereo unspecified)	none
O=C(NC1CCCc2ccccc21)c1cnn2c1NC(=C1CC1)C=C2C(F)F (stereo unspecified)	none (no result: GLP-1R agonist, HEK293 tox, DRD3 antagonist, DRD3 agonist, GLP-1R inv ag)
CC(=O)c1cccc(NC(=O)C(OC(=O)/C=C/c2ccc3c(c2)OCO3)c2ccccc2)c1 (stereo unspecified)	ClpP mod 28.2µM
CC(C)NC(=O)C1(C)CSCC(=O)N1CCOc1ccccc1 (stereo unspecified)	none (no result: GLP-1R agonist)
Cc1ccc2nc(SCC(=O)c3c(C)[nH]c4ccccc34)[nH]c2c1	none
Cc1ccc(N2CC(C(=O)OCC(=O)c3ccc(F)cc3)CC2=O)cc1 (stereo unspecified)	none (no result: ClpP mod)
COc1ccc2oc(C(=O)OCC(=O)NC3(C#N)CCCC3)c(C)c2c1	ClpP mod 25µM
COC(=O)c1sccc1NC(=O)COc1ccc(C)cc1	DRD3 antagonist -75
Cc1ccc(Nc2nc(N)nc(CSc3nccn3C)n2)c(C)c1	ClpP mod 4µM
COc1ccc(-c2c(C)nn3c(N4CCN(Cc5ccccc5)CC4)cc(C)nc23)cc1OC	none
O=[N+]([O-])c1ccc(/C=C/c2cc(Cl)nc3ccccc23)cc1	none (no result: GLP-1R agonist, HEK293 tox, DRD3 antagonist, DRD3 agonist, GLP-1R inv ag)
CCN1CCN(c2ccc(NC(=O)c3ccc(OC)c(S(=O)(=O)N4CCCC4)c3)cc2)CC1	none
C=C1Nc2ccccc2C(=O)N1c1ccc(C(=O)N2CCN(C(=O)c3ccco3)CC2)cc1	none (no result: GLP-1R agonist, HEK293 tox, DRD3 antagonist, DRD3 agonist, GLP-1R inv ag)
CCCC(C)NC(=O)CN1C(=O)c2cccc3cccc1c23 (stereo unspecified)	ClpP mod 22µM
CCOc1ccc(NC(=O)CSc2nc(C)c(C(=O)Nc3ccccc3)c(-c3ccc(Cl)cc3)c2C#N)cc1	none (no result: GLP-1R agonist, DRD3 antagonist)
CC(=O)N1CCc2cc(C(=O)CN3CCN(c4ccccc4F)CC3)ccc21	DRD3 antagonist -65
CC(C)(C)c1ccc(S(=O)(=O)NCC(=O)Nc2ccc(-c3nc4ccccc4s3)cc2)cc1	ClpP mod 5µM, HEK293 tox inconclusive, GLP-1R inv ag inconclusive
CCCCCCCCNS(=O)(=O)CCNCc1ccco1	DRD3 agonist 37, GLP-1R inv ag inconclusive
CCOC(=O)COc1ccc(S(=O)(=O)N2CCN(c3ccccc3F)CC2)cc1	none
COc1ccc(-c2cc(C#N)nc(Cl)n2)cc1	HEK293 tox inconclusive, DRD3 antagonist inconclusive
c1ccc(Oc2ccc(-c3ccnc4nc(N5CCN(c6ccccc6)CC5)nn34)cc2)cc1	none
CCCCNC(=O)C[C@@H]1C[C@@]2(C(=O)OC)CC(C)(C)CC=C2N(CCc2ccc(OC)c(OC)c2)C1=O	none (no result: GLP-1R agonist)
CN1C(=O)CC(C)(c2ccccc2)C1=O (stereo unspecified)	none (no result: ClpP mod, HEK293 tox, DRD3 antagonist, GLP-1R inv ag)
CN(Cc1ccccc1)C(=O)CN1C(=O)COc2ccc(S(=O)(=O)N3CCCC3)cc21	none
O=C(CN(C(=O)CCC(=O)Nc1ccccn1)c1cccc(F)c1)NCc1ccc(F)cc1	DRD3 agonist 31.7
COc1cc(CCN=Cc2cc(Cl)cc(Cl)c2O)c([N+](=O)[O-])cc1OC	DRD3 antagonist -50
O=C1NC(=O)c2c(Br)c(Br)c(Br)c(Br)c21	none (no result: ClpP mod)

Screens deposited in PubChem by National Center for Advancing Translational Sciences (NCATS).
